This is an account of results in PubChem BioAssay.

Values without a mark were called inactive. Calls of active or inactive are those of the source.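 How the source made its calls: active means GFP response above 150% of the DMSO level; inconclusive means fewer than 70 events counted for a yeast strain; inactive means the rest.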

This assay is described as follows: TOR pathway CIT2 reporter hit retest – S. cerevisiae, GFP fusion, cherry picks, mother/daughter gates, confirmation (AID 2274). Particulars: S. cerevisiae CIT2-GFP strain, flow cytometry, 3 h; at 10 µM; active compounds read high. On the technique in general: In flow cytometry, cells or beads pass a laser one at a time.
For the compound `COC(=O)Cn1cc(/C=C/c2cc[n+](C)cc2)c2ccccc21`, the GFP response, % of DMSO was 104%.

Take `C=CCNC(=S)N/N=C(\C)c1cccc(OC)c1`: the GFP response, % of DMSO is 96.4%.

On to `COc1cccc(-c2nnc(NC(=O)c3ccc(S(=O)(=O)N4CCOCC4)cc3)o2)c1`, for which the GFP response, % of DMSO is 100%.

For the compound `CCc1ccc(CNC(=O)CCC(=O)N2Cc3cccc(OC)c3Oc3ncccc32)cc1`, the GFP response, % of DMSO was 102%.

As for `N#C/C(=C\c1c(N2CCCCCC2)nc2ccccn2c1=O)C(=O)NCc1ccco1`, the GFP response, % of DMSO is 96.9%.

For the compound `C=CCn1c(=O)c(C(=O)NCCc2ccccc2)c(O)c2ccccc21`, the GFP response, % of DMSO is 99.7%.

`CCOC(=O)COc1c(Cl)cc(/C=C2\N=C(C)OC2=O)cc1OC`: the GFP response, % of DMSO was 103%.

With `CCOc1ccccc1/C=C/C(=O)c1ccc(Cl)cc1`, the GFP response, % of DMSO was 103%.

On to `Cc1c([N+](=O)[O-])cnc(Sc2ccccc2)c1[N+](=O)[O-]`, for which the GFP response, % of DMSO was 101%.

For `O=C(COC(=O)c1ccc(NS(=O)(=O)c2cccs2)cc1O)Nc1nc2ccccc2s1`, the GFP response, % of DMSO is 102%.

Take `COc1ccc(Sc2ncnc3onc(C)c23)cc1`: the GFP response, % of DMSO was 95.8%.

Take `Cc1ccc(S(=O)(=O)N2C3C=CC(C3)C2C(=O)O)cc1` (stereo not given): the GFP response, % of DMSO was 97.2%.

As for `Cc1ccc(C(C[N+](=O)[O-])Sc2ccc(N)cc2)cc1` (stereo not given), the GFP response, % of DMSO is 98.3%.

On to `CCOc1ccc(N2C(=O)CC(SCCN)C2=O)cc1` (stereo not given), for which the GFP response, % of DMSO was 98.3%.

Consider `O=C(O)Cc1sc(Nc2ccccc2)nc1-c1cccs1`, for which the GFP response, % of DMSO was 104%.

Consider `COc1ccccc1-c1noc(CCC(=O)Nc2cccc(C(F)(F)F)c2)n1`, for which the GFP response, % of DMSO is 100%.

`Cn1cc(/C=C/c2cc[n+](C)cc2)c2cc(Cl)ccc21`: the GFP response, % of DMSO is 125%.

As for `COc1cccc(-c2noc(-c3cccnc3)n2)c1`, the GFP response, % of DMSO was 103%.

On to `COc1ccc(-c2ccc(SCC(=O)N3c4ccccc4CC3C)nn2)cc1OC` (stereo not given), for which the GFP response, % of DMSO is 96.4%.

For `Cc1ccc2c(nc3s/c(=C\c4ccc(-c5ccccc5C(=O)O)o4)c(=O)n32)c1C`, the GFP response, % of DMSO is 157% (active).

Take `COC(=O)C1=C(C)NC(C)=C(C(=O)OC)C1c1ccc(OC(=O)c2oc3ccccc3c2C)c(OC)c1`: the GFP response, % of DMSO is 103%.

As for `COc1ccc(N2CCN(C(=O)C3CCCN(S(=O)(=O)c4ccc(C)cc4)C3)CC2)cc1` (stereo not given), the GFP response, % of DMSO was 103%.

As to `O=C(Nc1nccs1)C(c1ccccc1)N1CCCCC1` (stereo not given), the GFP response, % of DMSO is 94.4%.

Turning to `C/C(=N\NC(=O)c1cccc(Br)c1)c1ccc(Br)cc1`, the GFP response, % of DMSO was 98.6%.

For `O=C(OCCCOC(=O)c1ccc(Br)o1)c1ccc(Br)o1`, the GFP response, % of DMSO is 97.2%.

As for `CCOC(=O)Cc1csc(NC(=O)c2sc3nc4c(C)cc(C)cc4cc3c2N)n1`, the GFP response, % of DMSO was 115%.

`Cc1nn2c(N3CCOCC3)c3c(nc2c1-c1ccccc1)CCCC3`: the GFP response, % of DMSO was 103%.

In the case of `O=C(Nc1cc(Sc2ccccn2)cc([N+](=O)[O-])c1)c1ccc(Cl)cc1`, the GFP response, % of DMSO was 101%.

In the case of `O=S(=O)(c1cccc(C(F)(F)F)c1)c1ccc(O)cn1`, the GFP response, % of DMSO was 104%.

Consider `COc1cc(/C=N/Nc2nc(C)cc(=O)[nH]2)ccc1O`, for which the GFP response, % of DMSO was 117%.

As to `O=C(N/N=C/c1ccccc1Cl)c1ccc(F)cc1`, the GFP response, % of DMSO is 105%.

Turning to `Cc1cccc(C(=O)Nc2ccc(O)cc2)c1`, the GFP response, % of DMSO was 103%.

Regarding `COc1ccc(NC2=C(Cl)C(=O)N(CCc3ccccc3)C2=O)cc1`, the GFP response, % of DMSO was 102%.

In the case of `CN(C(=O)c1cccnc1)c1nc(-c2ccccc2)cs1`, the GFP response, % of DMSO is 98.6%.

Take `Cc1ccc(NC(=O)c2nc(S(=O)(=O)Cc3ccccc3C)ncc2Cl)cc1C`: the GFP response, % of DMSO is 94.4%.

Take `Cc1cccn2c(=O)c(/C=C(\C#N)C(=O)NCc3ccco3)c(N3CCC(C(N)=O)CC3)nc12`: the GFP response, % of DMSO was 92.2%.

Turning to `Cc1cc(C)c(C)c(S(=O)(=O)ON2C(=O)c3ccccc3C2=O)c1C`, the GFP response, % of DMSO is 105%.

`CS(=O)(=O)c1nc(-c2cccs2)cc(C(F)(F)F)n1`: the GFP response, % of DMSO is 94.4%.

With `COc1cc(NC(=O)c2cccs2)ccc1NC(=O)c1cc2ccccc2o1`, the GFP response, % of DMSO is 101%.

Take `Cc1cc(NCCN2CCOCC2)n2ncc(-c3ccccc3)c2n1`: the GFP response, % of DMSO was 103%.
